Among the data in publication PMC7862700, “An all-to-all approach to the identification of sequence-specific readers for epigenetic DNA modifications on cytosine” are binding signal values, retold here.

Holding throughout (assay): DAPPL (digital affinity profiling via proximity ligation, sequencing); 10 mM Tris-HCl pH 7.5, 50 mM NaCl, 1 mM DTT, 4% glycerol, room temperature, 30 min; GST-TFs on glutathione beads, 16-mer random dsDNA library, 0.1% formaldehyde crosslink after washing; high values mean tight binding
For test [1], the target named is T1, FEV (Homo sapiens, UniProt Q99581 1-238).
T1 sequence: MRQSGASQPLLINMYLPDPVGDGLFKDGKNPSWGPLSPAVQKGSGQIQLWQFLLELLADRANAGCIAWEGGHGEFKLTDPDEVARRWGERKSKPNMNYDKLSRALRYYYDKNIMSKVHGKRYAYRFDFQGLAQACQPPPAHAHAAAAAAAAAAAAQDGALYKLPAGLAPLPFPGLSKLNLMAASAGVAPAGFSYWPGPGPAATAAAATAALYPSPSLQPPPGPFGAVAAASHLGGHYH
To be noted: protein: recombinant; tags: N-terminal GST; dsDNA, one strand shown. An outline of the steps:
(§1)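 Sequencing on an Illumina NextSeq500 followed washing, crosslinking with 0.1% formaldehyde, proximity ligation (BsaI/T4 ligase, 1 h, 37 °C) and PCR amplification of pools that had been incubated for 30 min at room temperature with 200 nmole of a random double-stranded 16-mer DNA library in Tris/NaCl/DTT/glycerol buffer. Each pool held DNA-barcoded human transcription factors, expressed in yeast as GST fusions and captured on glutathione beads, plus a tag-only sample. Binding signal is a hexamer's read frequency for a factor divided by its frequency in the tag-only sample.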

The target of test [2] is ETV5 (Homo sapiens, UniProt P41161 1-510). To be noted: protein: recombinant; tags: N-terminal GST; dsDNA, one strand shown. An outline of the steps:
as §1

In test [3] the target is HSF1 (Homo sapiens, UniProt Q00613 1-529). To be noted: protein: recombinant; tags: N-terminal GST; chain copies: 3; dsDNA, one strand shown. A digest of the protocol: as §1
Sequence of HSF1 (Q00613 whole entry): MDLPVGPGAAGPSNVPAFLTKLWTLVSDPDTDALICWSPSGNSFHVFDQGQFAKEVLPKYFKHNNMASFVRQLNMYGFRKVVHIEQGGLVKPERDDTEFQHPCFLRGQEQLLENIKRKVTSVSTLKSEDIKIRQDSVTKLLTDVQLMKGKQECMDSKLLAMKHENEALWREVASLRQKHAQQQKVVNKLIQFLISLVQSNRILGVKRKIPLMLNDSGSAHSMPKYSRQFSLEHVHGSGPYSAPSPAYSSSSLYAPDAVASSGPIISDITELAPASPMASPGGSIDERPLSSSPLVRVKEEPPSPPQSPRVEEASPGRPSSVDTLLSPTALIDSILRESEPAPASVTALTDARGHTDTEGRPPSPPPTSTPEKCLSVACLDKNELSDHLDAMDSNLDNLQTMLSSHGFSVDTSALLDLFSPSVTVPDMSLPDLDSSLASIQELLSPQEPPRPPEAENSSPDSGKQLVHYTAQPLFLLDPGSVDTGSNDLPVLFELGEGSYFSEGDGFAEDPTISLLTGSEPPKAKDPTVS
The target of test [4] is T2, SPIC (Homo sapiens, UniProt Q8N5J4 1-248).
T2 sequence: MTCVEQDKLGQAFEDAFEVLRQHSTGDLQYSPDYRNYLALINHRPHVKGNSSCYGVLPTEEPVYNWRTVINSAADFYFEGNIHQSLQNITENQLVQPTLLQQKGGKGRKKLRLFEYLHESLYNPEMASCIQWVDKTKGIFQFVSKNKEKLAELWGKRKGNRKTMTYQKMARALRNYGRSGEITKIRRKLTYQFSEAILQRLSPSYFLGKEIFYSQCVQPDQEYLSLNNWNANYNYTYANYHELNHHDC
The following applies: protein: recombinant; tags: N-terminal GST; dsDNA, one strand shown. A digest of the protocol: as §1

Test [5] addresses ELF4 (Homo sapiens, UniProt Q99607 1-663). The following applies: protein: recombinant; tags: N-terminal GST; dsDNA, one strand shown. A digest of the protocol: as §1
Test [6] addresses T3, ELK4 (Homo sapiens, UniProt P28324-2 1-405).
T3 sequence: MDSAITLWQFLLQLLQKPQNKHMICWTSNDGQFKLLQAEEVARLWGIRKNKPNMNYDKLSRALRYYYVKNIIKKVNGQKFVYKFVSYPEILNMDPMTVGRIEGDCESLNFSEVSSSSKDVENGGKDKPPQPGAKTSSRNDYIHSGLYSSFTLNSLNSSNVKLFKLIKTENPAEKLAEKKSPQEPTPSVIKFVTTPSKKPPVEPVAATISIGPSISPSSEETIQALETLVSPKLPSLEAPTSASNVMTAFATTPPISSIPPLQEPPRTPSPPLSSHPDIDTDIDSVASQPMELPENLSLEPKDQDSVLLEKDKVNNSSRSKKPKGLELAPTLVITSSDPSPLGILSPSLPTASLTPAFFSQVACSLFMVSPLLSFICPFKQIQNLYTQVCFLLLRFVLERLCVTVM
To be noted: protein: recombinant; tags: N-terminal GST; dsDNA, one strand shown. A digest of the protocol:
as §1

The target in test [7] is T4, ETV2 (Homo sapiens, UniProt O00321 1-342).
T4 sequence: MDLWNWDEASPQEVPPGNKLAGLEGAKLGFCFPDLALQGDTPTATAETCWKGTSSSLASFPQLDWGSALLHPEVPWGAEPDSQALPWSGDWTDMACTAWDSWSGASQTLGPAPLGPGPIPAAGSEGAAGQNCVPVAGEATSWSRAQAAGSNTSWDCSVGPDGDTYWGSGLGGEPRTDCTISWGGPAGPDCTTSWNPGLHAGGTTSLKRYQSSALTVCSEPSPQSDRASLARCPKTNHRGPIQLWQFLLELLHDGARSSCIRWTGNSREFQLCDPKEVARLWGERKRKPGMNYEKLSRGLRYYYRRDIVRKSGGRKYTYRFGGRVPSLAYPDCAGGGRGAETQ
The following applies: protein: recombinant; tags: N-terminal GST; dsDNA, one strand shown. An outline of the steps:
as §1

For test [8], the target named is T5, ELF3 (Homo sapiens, UniProt P78545 1-371).
T5 sequence: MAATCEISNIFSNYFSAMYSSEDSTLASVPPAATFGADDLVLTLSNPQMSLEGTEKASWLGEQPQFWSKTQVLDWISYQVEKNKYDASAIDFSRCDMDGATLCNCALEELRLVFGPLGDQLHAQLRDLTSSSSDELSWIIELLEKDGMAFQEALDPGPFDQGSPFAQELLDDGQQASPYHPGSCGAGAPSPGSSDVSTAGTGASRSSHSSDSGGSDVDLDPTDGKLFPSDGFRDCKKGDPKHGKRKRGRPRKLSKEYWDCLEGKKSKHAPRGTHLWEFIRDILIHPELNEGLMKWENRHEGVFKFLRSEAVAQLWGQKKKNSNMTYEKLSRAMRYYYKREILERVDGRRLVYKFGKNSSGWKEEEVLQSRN
To be noted: protein: recombinant; tags: N-terminal GST; dsDNA, one strand shown. A digest of the protocol: as §1

Test [9] concerns the target CRX (Homo sapiens, UniProt O43186 1-299). To be noted: protein: recombinant; tags: N-terminal GST; dsDNA, one strand shown. An outline of the steps:
as §1

Test [10] concerns the target ETV1 (Homo sapiens, UniProt P50549 1-477). To be noted: protein: recombinant; tags: N-terminal GST; dsDNA, one strand shown. A digest of the protocol: as §1
Test [11] has as its target T6, ERF (Homo sapiens, UniProt P50548 1-548).
T6 sequence: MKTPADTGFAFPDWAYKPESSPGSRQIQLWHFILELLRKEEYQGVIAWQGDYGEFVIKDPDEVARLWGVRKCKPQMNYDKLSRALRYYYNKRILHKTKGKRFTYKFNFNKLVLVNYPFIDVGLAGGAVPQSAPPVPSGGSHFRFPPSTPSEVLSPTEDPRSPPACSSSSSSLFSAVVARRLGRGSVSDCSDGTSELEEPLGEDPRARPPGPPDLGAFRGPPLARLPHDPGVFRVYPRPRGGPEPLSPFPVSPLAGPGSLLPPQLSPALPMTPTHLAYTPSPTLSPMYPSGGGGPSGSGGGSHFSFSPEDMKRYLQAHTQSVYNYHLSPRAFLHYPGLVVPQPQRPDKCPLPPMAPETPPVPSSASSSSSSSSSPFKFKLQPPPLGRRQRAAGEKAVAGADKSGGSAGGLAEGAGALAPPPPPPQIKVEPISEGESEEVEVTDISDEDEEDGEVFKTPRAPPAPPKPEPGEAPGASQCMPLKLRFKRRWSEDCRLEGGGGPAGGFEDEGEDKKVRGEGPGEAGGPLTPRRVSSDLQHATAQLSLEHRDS
The following applies: protein: recombinant; tags: N-terminal GST; dsDNA, one strand shown. A digest of the protocol: as §1

For test [12], the target named is T7, ETV3L (Homo sapiens, UniProt Q6ZN32 1-361).
T7 sequence: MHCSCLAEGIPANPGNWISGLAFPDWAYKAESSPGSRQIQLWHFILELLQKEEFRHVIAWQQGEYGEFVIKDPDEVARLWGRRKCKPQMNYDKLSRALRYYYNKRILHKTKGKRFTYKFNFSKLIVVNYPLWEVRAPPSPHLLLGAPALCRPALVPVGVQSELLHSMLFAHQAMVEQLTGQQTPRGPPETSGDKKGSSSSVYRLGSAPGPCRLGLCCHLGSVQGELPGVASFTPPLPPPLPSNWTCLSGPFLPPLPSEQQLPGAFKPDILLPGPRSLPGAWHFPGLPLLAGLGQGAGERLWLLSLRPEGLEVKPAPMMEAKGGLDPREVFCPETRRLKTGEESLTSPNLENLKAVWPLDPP
The following applies: protein: recombinant; tags: N-terminal GST; dsDNA, one strand shown. An outline of the steps: as §1

Test [13] concerns the target T8, ETS2 (Homo sapiens, UniProt P15036 1-469).
T8 sequence: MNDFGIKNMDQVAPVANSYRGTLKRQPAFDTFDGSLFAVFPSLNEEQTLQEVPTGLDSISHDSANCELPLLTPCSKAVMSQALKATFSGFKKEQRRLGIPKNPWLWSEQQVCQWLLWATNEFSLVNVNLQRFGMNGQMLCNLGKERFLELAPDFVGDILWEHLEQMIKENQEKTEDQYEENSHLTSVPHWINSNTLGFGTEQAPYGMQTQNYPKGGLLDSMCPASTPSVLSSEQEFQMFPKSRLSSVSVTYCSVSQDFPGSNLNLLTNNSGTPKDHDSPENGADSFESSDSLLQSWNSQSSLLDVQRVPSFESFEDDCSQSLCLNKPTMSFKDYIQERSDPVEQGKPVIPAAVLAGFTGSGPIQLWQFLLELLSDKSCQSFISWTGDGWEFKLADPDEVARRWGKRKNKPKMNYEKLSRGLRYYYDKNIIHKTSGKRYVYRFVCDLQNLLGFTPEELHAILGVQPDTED
The following applies: protein: recombinant; tags: N-terminal GST; dsDNA, one strand shown. An outline of the steps:
as §1

Test [14] deals with T9, SPDEF (Homo sapiens, UniProt O95238 1-335).
T9 sequence: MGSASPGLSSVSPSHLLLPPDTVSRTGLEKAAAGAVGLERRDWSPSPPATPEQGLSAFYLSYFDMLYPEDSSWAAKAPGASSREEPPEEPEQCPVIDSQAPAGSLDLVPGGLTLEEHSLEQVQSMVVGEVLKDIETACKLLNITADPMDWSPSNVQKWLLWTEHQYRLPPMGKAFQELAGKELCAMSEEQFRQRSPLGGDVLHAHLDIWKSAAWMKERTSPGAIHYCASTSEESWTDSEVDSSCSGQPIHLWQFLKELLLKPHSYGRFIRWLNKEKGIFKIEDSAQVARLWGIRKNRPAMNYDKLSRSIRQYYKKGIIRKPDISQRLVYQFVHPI
The following applies: protein: recombinant; tags: N-terminal GST; dsDNA, one strand shown. An outline of the steps:
as §1

Test [15] has as its target T10, ETV7 (Homo sapiens, UniProt Q9Y603 1-341).
T10 sequence: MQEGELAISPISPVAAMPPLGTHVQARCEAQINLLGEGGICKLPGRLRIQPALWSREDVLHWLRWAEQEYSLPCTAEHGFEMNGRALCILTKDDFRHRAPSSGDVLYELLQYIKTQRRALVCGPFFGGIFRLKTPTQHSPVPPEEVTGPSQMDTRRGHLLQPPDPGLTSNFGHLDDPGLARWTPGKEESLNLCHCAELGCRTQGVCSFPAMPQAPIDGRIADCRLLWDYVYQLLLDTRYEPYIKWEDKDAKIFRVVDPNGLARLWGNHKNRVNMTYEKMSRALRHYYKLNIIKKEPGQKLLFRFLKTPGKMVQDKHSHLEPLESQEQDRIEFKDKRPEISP
The following applies: protein: recombinant; tags: N-terminal GST; dsDNA, one strand shown. An outline of the steps:
as §1

Test [16] concerns the target T11, ELF5 (Homo sapiens, UniProt Q9UKW6-2 1-255).
T11 sequence: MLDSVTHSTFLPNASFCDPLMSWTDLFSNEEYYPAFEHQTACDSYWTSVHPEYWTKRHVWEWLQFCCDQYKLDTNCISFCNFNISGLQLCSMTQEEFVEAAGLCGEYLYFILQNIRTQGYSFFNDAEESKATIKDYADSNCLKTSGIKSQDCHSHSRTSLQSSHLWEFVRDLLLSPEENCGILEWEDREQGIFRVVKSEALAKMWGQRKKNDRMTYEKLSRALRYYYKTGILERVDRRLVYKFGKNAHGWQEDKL
To be noted: protein: recombinant; tags: N-terminal GST; dsDNA, one strand shown. A digest of the protocol: as §1

Test [17] concerns the target T12, ETV3 (Homo sapiens, UniProt P41162-2 1-143).
T12 sequence: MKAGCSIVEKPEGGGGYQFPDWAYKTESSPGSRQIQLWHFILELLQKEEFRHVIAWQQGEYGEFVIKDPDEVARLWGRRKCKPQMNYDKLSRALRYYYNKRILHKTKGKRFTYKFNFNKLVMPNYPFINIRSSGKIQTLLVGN
The following applies: protein: recombinant; tags: N-terminal GST; dsDNA, one strand shown. A digest of the protocol:
as §1

Test [18] addresses ETV6 (Homo sapiens, UniProt P41212 1-452). To be noted: protein: recombinant; tags: N-terminal GST; dsDNA, one strand shown. An outline of the steps:
as §1

Sequence of ETV1 (P50549 whole entry): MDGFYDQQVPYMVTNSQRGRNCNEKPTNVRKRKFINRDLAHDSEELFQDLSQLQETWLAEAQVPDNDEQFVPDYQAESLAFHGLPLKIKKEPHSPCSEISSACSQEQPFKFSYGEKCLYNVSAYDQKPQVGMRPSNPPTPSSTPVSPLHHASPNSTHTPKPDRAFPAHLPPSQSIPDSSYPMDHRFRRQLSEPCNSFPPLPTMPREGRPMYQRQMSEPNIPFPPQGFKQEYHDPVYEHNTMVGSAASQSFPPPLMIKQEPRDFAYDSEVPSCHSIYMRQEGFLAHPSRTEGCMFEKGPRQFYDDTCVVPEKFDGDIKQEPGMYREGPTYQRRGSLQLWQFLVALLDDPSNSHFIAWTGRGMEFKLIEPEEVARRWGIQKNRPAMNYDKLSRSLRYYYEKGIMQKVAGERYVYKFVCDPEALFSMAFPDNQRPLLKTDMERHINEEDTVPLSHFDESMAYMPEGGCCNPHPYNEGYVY
Sequence of ELF4 (Q99607 whole entry): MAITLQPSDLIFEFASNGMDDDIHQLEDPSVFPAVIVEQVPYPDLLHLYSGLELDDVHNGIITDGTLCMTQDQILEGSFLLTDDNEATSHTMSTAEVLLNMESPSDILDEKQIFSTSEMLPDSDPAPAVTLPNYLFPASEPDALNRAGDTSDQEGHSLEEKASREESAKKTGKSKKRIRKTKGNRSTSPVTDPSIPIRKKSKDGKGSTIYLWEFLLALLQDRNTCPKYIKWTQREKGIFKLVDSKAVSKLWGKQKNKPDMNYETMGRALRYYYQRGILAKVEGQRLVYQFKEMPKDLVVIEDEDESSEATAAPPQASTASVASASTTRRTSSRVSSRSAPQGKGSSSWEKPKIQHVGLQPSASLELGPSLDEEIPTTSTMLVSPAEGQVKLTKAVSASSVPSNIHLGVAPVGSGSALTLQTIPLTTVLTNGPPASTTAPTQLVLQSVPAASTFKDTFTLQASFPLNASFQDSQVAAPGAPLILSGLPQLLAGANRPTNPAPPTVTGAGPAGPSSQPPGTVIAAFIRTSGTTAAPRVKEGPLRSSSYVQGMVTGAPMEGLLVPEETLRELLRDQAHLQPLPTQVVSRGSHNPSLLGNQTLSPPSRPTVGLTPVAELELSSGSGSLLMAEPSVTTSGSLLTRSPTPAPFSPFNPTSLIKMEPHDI
Sequence of CRX (O43186 whole entry): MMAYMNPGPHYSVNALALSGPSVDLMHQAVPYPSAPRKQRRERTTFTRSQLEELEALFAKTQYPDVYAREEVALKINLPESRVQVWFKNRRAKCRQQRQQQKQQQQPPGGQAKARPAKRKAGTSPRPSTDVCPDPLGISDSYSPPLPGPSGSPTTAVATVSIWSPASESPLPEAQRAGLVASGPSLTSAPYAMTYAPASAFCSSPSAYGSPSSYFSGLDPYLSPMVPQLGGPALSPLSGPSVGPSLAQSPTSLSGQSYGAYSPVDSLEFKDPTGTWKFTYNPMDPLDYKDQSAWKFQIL
Sequence of ETV5 (P41161 whole entry): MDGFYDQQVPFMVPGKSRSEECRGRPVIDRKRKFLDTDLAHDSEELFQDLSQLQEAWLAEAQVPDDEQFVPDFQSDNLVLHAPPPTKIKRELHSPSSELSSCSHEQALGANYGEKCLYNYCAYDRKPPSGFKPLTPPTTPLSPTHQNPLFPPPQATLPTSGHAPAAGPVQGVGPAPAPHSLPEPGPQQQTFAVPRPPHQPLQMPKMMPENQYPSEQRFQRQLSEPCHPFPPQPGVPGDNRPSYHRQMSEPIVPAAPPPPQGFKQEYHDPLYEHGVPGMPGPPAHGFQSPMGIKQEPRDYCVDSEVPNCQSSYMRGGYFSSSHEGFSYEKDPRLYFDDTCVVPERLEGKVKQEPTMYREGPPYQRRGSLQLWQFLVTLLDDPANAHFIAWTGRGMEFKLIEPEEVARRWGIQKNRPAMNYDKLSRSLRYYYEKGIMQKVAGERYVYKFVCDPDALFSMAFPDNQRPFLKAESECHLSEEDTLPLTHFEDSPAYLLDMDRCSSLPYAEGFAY
Sequence of ETV6 (P41212 whole entry): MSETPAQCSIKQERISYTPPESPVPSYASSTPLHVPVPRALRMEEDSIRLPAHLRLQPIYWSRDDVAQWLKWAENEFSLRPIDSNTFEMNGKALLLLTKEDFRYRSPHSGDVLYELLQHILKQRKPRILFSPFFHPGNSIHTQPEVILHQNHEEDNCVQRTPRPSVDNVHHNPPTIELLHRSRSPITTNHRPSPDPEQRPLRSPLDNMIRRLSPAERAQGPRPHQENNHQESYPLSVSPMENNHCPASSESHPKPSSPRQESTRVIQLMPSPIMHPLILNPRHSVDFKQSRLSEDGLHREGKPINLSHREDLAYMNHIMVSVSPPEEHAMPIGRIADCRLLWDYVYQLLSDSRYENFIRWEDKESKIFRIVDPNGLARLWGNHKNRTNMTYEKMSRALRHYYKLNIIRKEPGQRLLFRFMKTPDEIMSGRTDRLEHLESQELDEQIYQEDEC

Take TCTCCC: the binding signal is 1.7 fold enrichment (6-mer frequency, TF over GST control) in test [1]; 1.64 fold enrichment (6-mer frequency, TF over GST control) in test [2]; 1.65 fold enrichment (6-mer frequency, TF over GST control) in test [3]; 1.51 fold enrichment (6-mer frequency, TF over GST control) in test [4]; 1.78 fold enrichment (6-mer frequency, TF over GST control) in test [5]; 1.63 fold enrichment (6-mer frequency, TF over GST control) in test [6]. The binding signal in test [7] is 1.54 fold enrichment (6-mer frequency, TF over GST control); in test [8] it was 1.78 fold enrichment (6-mer frequency, TF over GST control); in [9] it was 1.7 fold enrichment (6-mer frequency, TF over GST control); in [10], 1.78 fold enrichment (6-mer frequency, TF over GST control); in test [11], 1.89 fold enrichment (6-mer frequency, TF over GST control); in test [12], 1.61 fold enrichment (6-mer frequency, TF over GST control). Besides, the binding signal is 1.6 fold enrichment (6-mer frequency, TF over GST control) in test [13]; 1.6 fold enrichment (6-mer frequency, TF over GST control) in test [14]; 1.57 fold enrichment (6-mer frequency, TF over GST control) in test [15]; 1.7 fold enrichment (6-mer frequency, TF over GST control) in test [16]; 1.71 fold enrichment (6-mer frequency, TF over GST control) in [17]; 1.76 fold enrichment (6-mer frequency, TF over GST control) in test [18].
